# BAZ2B inh: qHTS Assay for Inhibitors of BAZ2B. 360,000 compounds, 4.4% hits. Potency, µM (top dose mostly 114 µM), for the others: at the highest dose activity change, negative = inhibition, usual class: inhibitors. AID 504333, 2011. AlphaScreen BAZ2B-H3K14Ac peptide displacement. Bromodomain adjacent to zinc finger domain protein 2B (Homo sapiens), Q9UIF8; note: potency is the fitted concentration of half-maximal effect; % is set by controls: 0 for no effect and ±100 for the full control effect; nearly all actives have a fitted effect of over 60% in size
#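 Compounds, titrated to a top concentration of 110 uM, were incubated 30 min at room temperature with preformed BAZ2B/acetyl-K14 H3 peptide complex (50 nM each). Proximity signal was measured by AlphaScreen after 20 min with beads.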
# HP1b binding inh: HTS for Inhibitors of HP1-beta Chromodomain Interactions with Methylated Histone Tails; 390,000 compounds, 0.56% hits; Potency, µM (doses to about 114 µM), without a hit: top-dose activity change, negative = inhibition, hits mostly inhibitors; Chromobox protein homolog 1 (Homo sapiens), P83916; AID 540317, 2011; AlphaScreen HP1-beta / biotin-H3K9me3 peptide binding; note: potency is the fitted concentration of half-maximal effect; nearly all actives have a fitted effect of over 70% in size
# Target sequence (P83916 whole entry, looked up): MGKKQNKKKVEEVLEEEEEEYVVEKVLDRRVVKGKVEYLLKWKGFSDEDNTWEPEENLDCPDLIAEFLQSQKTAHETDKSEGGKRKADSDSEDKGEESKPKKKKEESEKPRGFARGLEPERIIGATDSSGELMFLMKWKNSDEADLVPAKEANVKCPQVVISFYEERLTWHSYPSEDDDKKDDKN
#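 Compound inhibition of the preformed complex between 50 nM HP1-beta and 50 nM biotinylated H3K9me3 peptide was read by AlphaScreen. Buffer was PBS pH 7.4 with 0.01% Tween-20. Incubations ran 30 min at room temperature, with 10 ug/mL donor/acceptor beads.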
# G9a inh: qHTS Assay for Inhibitors of Histone Lysine Methyltransferase G9a; G9a H3K9 monomethylation, AlphaScreen, 2 h; Histone-lysine N-methyltransferase EHMT2 (Homo sapiens), Q96KQ7; 350,000 compounds, 8.8% hits; Potency, µM (highest dose often 102 µM), inactives show at the highest dose activity, negative = inhibition, usual class: inhibitors; note: potency is the fitted concentration of half-maximal effect; % is set by controls: 0 for no effect and ±100 for the full control effect; nearly all actives have a fitted effect of over 75% in size
# Target sequence (Q96KQ7 913-1193 limits assumed): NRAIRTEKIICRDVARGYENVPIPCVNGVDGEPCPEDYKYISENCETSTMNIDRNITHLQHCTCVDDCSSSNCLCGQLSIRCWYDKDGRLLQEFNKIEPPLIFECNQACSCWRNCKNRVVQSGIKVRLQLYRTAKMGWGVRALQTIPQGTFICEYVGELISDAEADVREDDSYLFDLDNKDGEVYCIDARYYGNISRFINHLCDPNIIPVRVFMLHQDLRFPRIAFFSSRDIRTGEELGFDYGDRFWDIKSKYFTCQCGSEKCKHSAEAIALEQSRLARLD
#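 Enzyme 20 nM + cpd, 15 min RT; add b-H3K9 pep 500 nM / SAM 20 uM; 2 h RT; anti-H3K9me1 Ab 0.5 ug/mL + SA donor / anti-rabbit acceptor beads 20 ug/mL each, 10 min; AlphaScreen read.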
# JMJD2A Tudor inh: qHTS Assay for Inhibitors of JMJD2A-Tudor Domain; Lysine-specific demethylase 4A (Homo sapiens), O75164; Potency, µM (top dose mostly 114 µM), for the others: at the highest dose activity change, negative = inhibition, hits mostly inhibitors; AlphaScreen JMJD2A-Tudor / H3K4me3 peptide binding; 390,000 compounds, 4.4% hits; AID 504339, 2011; note: potency is the fitted concentration of half-maximal effect; % is set by controls: 0 for no effect and ±100 for the full control effect; nearly all actives have a fitted effect of over 50% in size
# Sfp PPTase inh: qHTS Assay for Inhibitors of Bacillus subtilis Sfp phosphopantetheinyl transferase (PPTase); 4'-phosphopantetheinyl transferase ffp (Bacillus subtilis), Q9F4F7; Biochemical Sfp PPTase activity, qHTS; Potency, µM, for inactives: largest response in the series, negative = inhibition, actives largely listed as inhibitors; 310,000 compounds, 3.5% hits; AID 1490, 2009;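 note: the enzyme is Sfp with the accession as filed and its product quenches rhodamine fluorescence; potency is the fitted concentration of half-maximal effect; 0% = enzyme reaction without inhibitor and -100% = no enzyme wells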
#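 Fluorescence-quenching assay: 15 nM Sfp-PPTase preincubated 15 min at room temperature with compound, then 5 uM rhodamine-CoA and 12.5 uM BHQ-2-labelled YbbR peptide added. Fluorescence (ex 525/em 598 nm) read at start and after 30 min; difference gives rate.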
# L3MBTL1 inh: qHTS Assay for the Inhibitors of L3MBTL1; Lethal(3)malignant brain tumor-like protein 1 (Homo sapiens), Q9Y468; AlphaScreen L3MBTL1–H3K9me1 peptide binding; Potency, µM (top dose mostly 57.1 µM), for the others: top-dose activity, negative = inhibition, usual class: inhibitors; 230,000 compounds, 0.66% hits; note: potency is the fitted concentration of half-maximal effect; % is set by controls: 0 for no effect and ±100 for the full control effect; nearly all actives have a fitted effect of over 60% in size
#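 AlphaScreen assay: L3MBTL1 (50 nM final) was preincubated 30 min at room temperature with biotinylated H3(1-15)K9me1 peptide (75 nM final), then 30 min with library compounds; streptavidin donor and nickel chelate acceptor beads (10 ug/mL final) added, 30 min dark.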
# Sfp inh conf: Confirmation qHTS Assay for Inhibitors of Bacillus subtilis Sfp phosphopantetheinyl transferase (PPTase) | shares compounds with Sfp PPTase inh | Sfp PPTase enzymatic assay, qHTS titration | Potency, µM (titrated, usually from 114 µM), inactives show at the highest dose activity change, negative = inhibition, most hits filed as inhibitors | 380 compounds, 79% hits | AID 2701, 2010;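 note: potency is the fitted concentration of half-maximal effect; plate controls were uninhibited Sfp reaction for no effect and no enzyme control for full effect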
# Target sequence (Q9F4F7 whole entry, looked up): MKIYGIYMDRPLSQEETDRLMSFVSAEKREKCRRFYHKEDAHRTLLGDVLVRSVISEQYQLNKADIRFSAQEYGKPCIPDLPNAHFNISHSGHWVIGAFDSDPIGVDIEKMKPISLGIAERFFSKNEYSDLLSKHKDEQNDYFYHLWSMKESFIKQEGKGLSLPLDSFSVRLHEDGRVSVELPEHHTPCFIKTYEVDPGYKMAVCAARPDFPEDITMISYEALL
# Sfp gel assay: Gel-Based Assay for Inhibitors of Bacillus subtilis Sfp phosphopantetheinyl transferase (PPTase); shares compounds with Sfp PPTase inh; purified Sfp, gel-based phosphopantetheinylation read-out; Potency, µM, actives largely listed as inhibitors; 210 compounds, 20% hits;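 active = potency below 100 µM; inconclusive = dose-dependent response but potency above 100 µM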;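 note: band intensities scaled against SCH202676 control wells before curve fitting; potency is an IC50 for inhibitors of Sfp transfer activity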
# Active calls of the source: *; i = inactive; ? = inconclusive; . = no result given; [ ] = another dose, or the depositor's remark. Compounds with a hit are over-represented: about 12% of the library has one in this group of screens. Unless noted, calls come from the whole dose curve; as a rule, active = well fitted curve in the direction sought with a large enough effect; inconclusive = small, poorly fitted or top-dose-only effect, or another doubt; inactive = no such curve, though single readings can be large; an effect the other way counts as inactive or inconclusive.
SMILES,BAZ2B inh,HP1b binding inh,G9a inh,JMJD2A Tudor inh,Sfp PPTase inh,L3MBTL1 inh,others
COc1ccccc1CNC(=O)Nc1cccs1,?,?,-48%[2.33 µM],56µM*,4µM*,.,Sfp inh conf=24µM*
Clc1ccccc1-c1nn2c(-c3ccncc3)nnc2s1,0%,?,3.2µM*,?,16µM*,5%,Sfp inh conf=13µM*
Cc1ccccc1C(=O)NCCNC(=O)c1cnccn1,2%,4%,8%,-16%,17%,.,
O=C1NCCC/C1=N/Nc1ccc(F)cc1,-25%,52%,?,-16%,12%,?,
c1ccc(Nc2ncnc3ccc(-c4ccc5c(c4)OCO5)cc23)cc1,.,.,.,.,11%,.,
COc1ccccc1NC(=O)CSc1nnc(-c2ccccn2)n1Cc1ccco1,?,-15%,?,56µM*,4.5µM*,-9%,Sfp inh conf=59µM*;Sfp gel assay=i
Cc1ccc(-n2cc(CNCCN3CCOC3=O)c(-c3cccc(C)c3)n2)cc1,?,24%,35µM*,-23%,45µM*,-3%,Sfp inh conf=-10%;Sfp gel assay=i
CS(=O)(=O)c1ccc2nc(N)sc2c1,-4%,26%,?,5%,4%,-5%,
CCc1cc(=O)[nH]c(SCC(=O)NCc2ccc3c(c2)OCO3)n1,5%,21%,?,-6%,.,1%,
CCOC(=O)C(=O)Nc1c(C(=O)Nc2cccc(F)c2)oc2ccccc12,29%,70%,41%[59 µM],-2%,.,.,
CCOC(=O)Cc1nnc(NC(=O)c2ncn[nH]2)s1,8.9µM*,14%,?,2µM*,14µM*,.,Sfp inh conf=-4%;Sfp gel assay=i
O=C(NCc1ccccc1Cl)c1ccc2oc(=O)n(Cc3ccccc3)c2c1,0%,39%,23%[59 µM],11%,.,.,
O=C(O)/C=C\C(=O)Nc1ccc(Oc2ccccc2)cc1,-22%,35%,?,-15%,12%,0%,
Cc1ccc(C2=NN=C(NC(=O)CSc3nncn3C)SC2)cc1,-13%,35µM*,22µM*,?,8.9µM*,-14%,Sfp inh conf=26µM*
O=C(c1cccc(Cl)c1)N1c2nc(-c3ccco3)nn2C2(CCCCC2)[C@@H]2CCCC[C@@H]21,-15%,-5%,-7%[59 µM],-21%,.,.,
C=CCN1C(C(=O)c2ccccc2)=C(OC(=O)COc2ccccc2)c2ccccc2S1(=O)=O,?,-1%,?,20µM*,-18%,9%,
CCOC(=O)C[n+]1c(C)sc2ccc(OC)cc21,?,?,1.3µM*,50µM*,1µM*,1%,Sfp inh conf=6.6µM*;Sfp gel assay=i
CCOC(=O)c1c(Nc2ccc(F)cc2)nnc(-c2ccccc2)c1-c1ccccc1,-32%,3%,?,?,.,.,
O[C@@H]1CCN2Cc3ccccc3N=C12,.,.,.,.,2.8µM*,.,Sfp inh conf=2.1µM*;Sfp gel assay=0.69µM*
COc1ccccc1N1CCN(C(=O)c2oc3cc(C)cc(C)c3c2C)CC1,-11%,6%,-12%[59 µM],-23%,2µM*,-17%,Sfp inh conf=47µM*;Sfp gel assay=i
CCN(CC)c1ccc(C=Nc2ccc(C)cc2C)c(O)c1,-15%,33%,.,-10%,-19%,10%,
CCN1CCc2nc(N)sc2C1,-15%,-20%,13µM*,3%,11µM*,2%,Sfp inh conf=12µM*;Sfp gel assay=?
COc1ccc(CC(=O)N/N=C\c2cc(Br)c(O)c(Br)c2)cc1,-25%,17%,?,-15%,-2%,-2%,
Cc1ccc(NC(=O)CN(C)C(=O)/C=C/c2cccs2)cc1,-4%,49%,2%[59 µM],-3%,13%,10%,
O=C(Nc1ccccc1C(=O)N1CCCCC1)c1ccccc1C(F)(F)F,-2%,21%,4%[12.7 µM],-1%,13%,.,
SMILES,BAZ2B inh,HP1b binding inh,G9a inh,JMJD2A Tudor inh,Sfp PPTase inh,L3MBTL1 inh,others
O=C(CN1C(=O)CC(c2ccco2)Sc2ccccc21)NCC1CCCO1 (stereo not drawn),-1%,5%,11µM*,-27%,11µM*,-3%,Sfp inh conf=7.4µM*
Cn1nnc(NC(=S)NC(=O)c2ccco2)n1,?,?,7.9µM*,?,6.3µM*,51%,Sfp inh conf=?;Sfp gel assay=i
Cc1ccc(C)n1-c1ccc(N(C)C)cc1,25µM*,?,7.1µM*,50µM*,40µM*,.,
O=C(CSc1nc2ccccc2nc1Cc1ccc(Cl)cc1)Nc1ccc2c(c1)OCO2,7%,14%[57 µM],6%[59 µM],-17%,.,.,
CC1(O)C(=O)C=C2C=C3CCCN3C=C2C1=O (stereo not drawn),.,.,.,.,-9%,.,
CC(N)=Nc1ccc([N+](=O)[O-])cc1,0%,18%,9%[59 µM],13%,-2%,4%,
COc1ccc(-c2cc(=O)oc3c(C)c(OCc4nn[nH]n4)ccc23)cc1,-1%,28%,?,6%,2%,7%,
O=C(O)c1cc(/C=C/C(=O)c2cc(F)ccc2O)c2c(c1)COCO2,50µM*,-6%,.,?,22µM*,.,Sfp inh conf=47µM*;Sfp gel assay=i
COc1ccc(CCNc2cc(N3CCN(C(=O)c4ccc(C)cc4)CC3)ccc2[N+](=O)[O-])cc1OC,-38%,.,-14%[59 µM],.,1%,4%,
S=C(NC1CCCC1)N1CCN(c2ccccn2)CC1,4%,10%,3%,-20%,20%,3%,
CCOC(=O)C(CC)Sc1ccc2nnc(-c3ccc(F)cc3)n2n1 (stereo not drawn),.,25%[57 µM],.,1%[57.1 µM],.,.,
O=C(N/N=C/c1ccccn1)c1ccc(Br)cc1,-7%,10%,9%,?,?,-3%,
